# From the supplement of paper PMC3842684
# Legend:
# [1] = test system: P. falciparum NF54-pfs16-GFP early (I-III) stage gametocytes; test: relative % inhibition of viable gametocyte number; higher = more gametocytocidal; settings: stage: early (I-III) gametocyte, incubation 72 h
# Procedure, shortened: (§1)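 Magnet-isolated NF54 pfs16-GFP gametocytes at early (I/IIa, day 2) or late (day 8) stage were exposed to compound at 5 or 0.5 µM for 72 h at 37°C, 5% CO2, 5% O2, at 10% parasitaemia and 0.1% haematocrit. Elongated GFP objects with MitoTracker Red signal above cut-off were counted as viable by confocal imaging. Relative inhibition was normalised to in-plate vehicle and positive-control wells.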
# [2] = test system: P. falciparum NF54-pfs16-GFP late (IV-V) stage gametocytes; test: as above; settings: stage: late (IV-V) gametocyte, incubation 72 h
# Procedure, shortened: as §1
smiles,measurement,setting,value
COc1ccc2c(=O)cc(C(Cl)(Cl)Cl)oc2c1,relative % inhibition,[1]; 0.5 µM,68.6%
same,relative % inhibition,[1]; 5 µM,85.1%
same,relative % inhibition,[2]; 0.5 µM,8.37%
same,relative % inhibition,[2]; 5 µM,15.5%
O=C(Nc1cccc(-c2nc3ccccc3[nH]2)c1)c1cccc(NC(=O)c2ccco2)c1,relative % inhibition,[1]; 0.5 µM,12.9%
same,relative % inhibition,[1]; 5 µM,20.8%
same,relative % inhibition,[2]; 0.5 µM,-1.52%
same,relative % inhibition,[2]; 5 µM,0.95%
COCCNC(=O)c1ccc(OC2CCN(Cc3ccc(F)c(F)c3)CC2)c(Cl)c1,relative % inhibition,[1]; 0.5 µM,7.61%
same,relative % inhibition,[1]; 5 µM,-0.414%
same,relative % inhibition,[2]; 0.5 µM,14.2%
same,relative % inhibition,[2]; 5 µM,39.9%
COc1cccc(-c2nn(C)c3sc(C(=O)NCCN4CCN(c5ccccc5F)CC4)cc23)c1,relative % inhibition,[1]; 0.5 µM,12.4%
same,relative % inhibition,[1]; 5 µM,82.5%
same,relative % inhibition,[2]; 0.5 µM,16.7%
same,relative % inhibition,[2]; 5 µM,4.42%
CCN1CCN(c2c(C(=O)c3ccccc3)cnc3cc(OC)c(OC)cc23)CC1,relative % inhibition,[1]; 0.5 µM,2.47%
same,relative % inhibition,[1]; 5 µM,-13.5%
same,relative % inhibition,[2]; 0.5 µM,12.1%
same,relative % inhibition,[2]; 5 µM,-8.91%
CN1C=C(c2ccc3ccccc3n2)C(c2c[nH]c3ccccc23)c2ccccc21 (stereo not drawn),relative % inhibition,[1]; 0.5 µM,16.1%
same,relative % inhibition,[1]; 5 µM,49.6%
same,relative % inhibition,[2]; 0.5 µM,19.8%
same,relative % inhibition,[2]; 5 µM,34.8%
COc1nc(Nc2ccc(C(C)C)cc2)nc(OC)n1,relative % inhibition,[1]; 0.5 µM,24.9%
same,relative % inhibition,[1]; 5 µM,0.105%
same,relative % inhibition,[2]; 0.5 µM,-0.358%
same,relative % inhibition,[2]; 5 µM,-10.9%
CCOC(=O)c1cnc2c(CC)cccc2c1O,relative % inhibition,[1]; 0.5 µM,-5.02%
same,relative % inhibition,[1]; 5 µM,0.0948%
same,relative % inhibition,[2]; 0.5 µM,21.6%
same,relative % inhibition,[2]; 5 µM,45.2%
CC(C)(C)CC(C)(C)NCC(O)COc1ccc2c(c1)CCC2 (stereo not drawn),relative % inhibition,[1]; 0.5 µM,-11.4%
same,relative % inhibition,[1]; 5 µM,78.8%
same,relative % inhibition,[2]; 0.5 µM,17.6%
same,relative % inhibition,[2]; 5 µM,20.4%
COc1cc2c(cc1OC)C1=NNC(=O)C1=NC(C)(C)C2,relative % inhibition,[1]; 0.5 µM,71.5%
same,relative % inhibition,[1]; 5 µM,88.6%
same,relative % inhibition,[2]; 0.5 µM,100%
same,relative % inhibition,[2]; 5 µM,98.5%
COc1ccc(C(=O)C(CCC(CNC(C)(C)C)C(=O)c2ccc(OC)cc2)CNC(C)(C)C)cc1 (stereo not drawn),relative % inhibition,[1]; 0.5 µM,62.7%
same,relative % inhibition,[1]; 5 µM,94%
same,relative % inhibition,[2]; 0.5 µM,10.9%
same,relative % inhibition,[2]; 5 µM,104%
CN1c2ccccc2N(C)C1c1ccc2c(c1)OCO2,relative % inhibition,[1]; 0.5 µM,0.225%
same,relative % inhibition,[1]; 5 µM,-13.6%
same,relative % inhibition,[2]; 0.5 µM,28.6%
same,relative % inhibition,[2]; 5 µM,-1.98%
COc1cc(C(=O)Nc2ccc(-c3nc4ccccc4[nH]3)cc2)cc(OC)c1OC,relative % inhibition,[1]; 0.5 µM,22.1%
same,relative % inhibition,[1]; 5 µM,42.1%
same,relative % inhibition,[2]; 0.5 µM,20.5%
same,relative % inhibition,[2]; 5 µM,9.54%
O=C(NCC1Cc2cccc(-c3ccncc3)c2O1)c1csc2c1CCCC2 (stereo not drawn),relative % inhibition,[1]; 0.5 µM,-5.92%
same,relative % inhibition,[1]; 5 µM,6.48%
same,relative % inhibition,[2]; 0.5 µM,5.28%
same,relative % inhibition,[2]; 5 µM,-0.912%
CC(C)CCNCC(O)Cn1c2ccccc2c2ccccc21 (stereo not drawn),relative % inhibition,[1]; 0.5 µM,23.7%
same,relative % inhibition,[1]; 5 µM,102%
same,relative % inhibition,[2]; 0.5 µM,19%
same,relative % inhibition,[2]; 5 µM,82.9%
CCN1CCN(c2cc(C)c3cc(NC(=O)c4ccc(OC)c(OC)c4)ccc3n2)CC1,relative % inhibition,[1]; 0.5 µM,11.4%
same,relative % inhibition,[1]; 5 µM,14.1%
same,relative % inhibition,[2]; 0.5 µM,-6.56%
same,relative % inhibition,[2]; 5 µM,3.96%
COc1ccc(C2c3ccc4ccccc4c3Oc3ncn(CCCn4ccnc4)c(=N)c32)cc1OC (stereo not drawn),relative % inhibition,[1]; 0.5 µM,59.1%
same,relative % inhibition,[1]; 5 µM,-9.76%
same,relative % inhibition,[2]; 0.5 µM,49.2%
same,relative % inhibition,[2]; 5 µM,74.6%
Nc1ccc(-c2nc3cc(Oc4ccc(Oc5ccc6[nH]c(-c7ccc(N)cc7)nc6c5)cc4)ccc3[nH]2)cc1,relative % inhibition,[1]; 0.5 µM,13.7%
same,relative % inhibition,[1]; 5 µM,98%
same,relative % inhibition,[2]; 0.5 µM,13.4%
same,relative % inhibition,[2]; 5 µM,32.9%
Cc1ccc(Cl)cc1N1CCN(CCCNC(=O)C2CCN(c3nc4ccccc4[nH]3)CC2)CC1,relative % inhibition,[1]; 0.5 µM,20%
same,relative % inhibition,[1]; 5 µM,66%
same,relative % inhibition,[2]; 0.5 µM,28.3%
same,relative % inhibition,[2]; 5 µM,-3.06%
Cc1ccc(C)c(Cn2c(N3CCC(C(=O)NCc4cccs4)CC3)nc3ccccc32)c1,relative % inhibition,[1]; 0.5 µM,13.8%
same,relative % inhibition,[1]; 5 µM,39.4%
same,relative % inhibition,[2]; 0.5 µM,6.18%
same,relative % inhibition,[2]; 5 µM,31.6%
CCOc1ccc(-n2cc(-c3ccccc3)c3c(SCc4cc(C)ccc4C)ncnc32)cc1,relative % inhibition,[1]; 0.5 µM,-4.24%
same,relative % inhibition,[1]; 5 µM,-7.96%
same,relative % inhibition,[2]; 0.5 µM,11.3%
same,relative % inhibition,[2]; 5 µM,19.7%
COc1ccccc1CNC(=O)C1c2ccccc2C(=O)N(CC(C)C)C1c1cccs1 (stereo not drawn),relative % inhibition,[1]; 0.5 µM,-0.661%
same,relative % inhibition,[1]; 5 µM,31.9%
same,relative % inhibition,[2]; 0.5 µM,-10.4%
same,relative % inhibition,[2]; 5 µM,-4.52%
